Data on 40 compounds can be found in PubChem BioAssay (NCI).

About 79,000 compounds went through this panel and 15% of them were active in at least one assay; those are over-represented in the sample as a whole. Unmarked numbers belong to inactive results. The source made the active and inactive calls. Cut-off read from the data, not from the text of the source: active = growth inhibition above about 70%; inactive = the rest.

The first assay in a line: NCI Yeast Anticancer Drug Screen. Data for the rad50 strain (AID 155).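 Note: 0% = growth of vehicle-only cultures of the same strain.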 The note with it: S. cerevisiae rad50 strain growth inhibition; at 50.0 µM; active compounds read high. An outline of the steps: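 Genetically altered yeast (DNA repair pathway); compound treatment; growth inhibition vs vehicle ctrl.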
Consider `Cn1nnnc1NN(c1nnnn1C)C1C=CCC=C1`, for which the growth inhibition is 6.4%.
Consider `CN(C(=O)/C=C/c1ccccc1)c1ccccc1`, for which the growth inhibition is 45.6%.
Take `O=C(O)C(Cc1ccc(O)cc1)NC(=O)C(CSC(c1ccccc1)(c1ccccc1)c1ccccc1)NC(c1ccccc1)(c1ccccc1)c1ccccc1` (stereo not given): the growth inhibition was 3.75%.
`O=P(Nc1cccc(Cl)c1)(Nc1cccc(Cl)c1)c1ccccc1`: the growth inhibition is 96.8% (active).
On to `S=c1nc[nH]c2nc[nH]c12`, for which the growth inhibition is -18%.
On to `O=S(=O)(O)c1ccc2cc(O)ccc2c1`, for which the growth inhibition is 35.7%.
Consider `CC(O)CCNC(c1ccccc1)C(O)c1ccccc1` (stereo not given), for which the growth inhibition was 3%.
For the compound `CCOCCC(O)CC` (stereo not given), the growth inhibition was 3.3%.
Turning to `CCSc1cc(=O)n(C)c(=O)n1C`, the growth inhibition was 13.6%.
Turning to `COC(=O)C1CSCN1` (stereo not given), the growth inhibition is -23.9%.
With `CN1C(=O)/C(=C2\SC(=O)N(CN3CCCCC3)C2=O)c2cc(Br)ccc21`, the growth inhibition is -10.6%.
Turning to `Cc1nn(C)c(C#N)c1[N+](=O)[O-]`, the growth inhibition was -7.05%.
Still for that read-out and setting: with `CN(C)CCN1CCCN(C)CC1` the figure was -14.9%; with `Nc1c(Cl)ncnc1Cl`, -13.8%.
On the same count and under the same terms, the figure for `COC1=C(c2ccccc2)P(=O)(Cc2ccccc2)C2CCCC12` (stereo not given) is 4.95%; for `CC(=O)c1ccc(Cl)c(Cl)c1` it is -3.6%; for `CC(C)c1ccc(/C=N\N(C)C)cc1` it is 2.3%.
Turning to `C[Si](C)(C)c1ccc(-c2ccccc2)cc1`, the growth inhibition was 20.1%.
On the same count and under the same terms, with `CCCNCCC(=O)Nc1ccccc1C(=O)OCC` the figure was 3.15%; with `N#Cc1c(Br)n(C2OC(CO)C(O)C2O)c2ncncc12` (stereo not given), 1.5%; with `CC(C)(C)c1ccc2c(c1)CNCCNCCNCc1cc(C(C)(C)C)ccc1OCC1(CO2)COc2ccc(C(C)(C)C)cc2CNCCNCCNCc2cc(C(C)(C)C)ccc2OC1`, 91% (active).
Same read-out and setting: the figure for `COC(=O)c1c2c(cc3c1CC1(Cc4cc5c(c(C=O)c4C1)CCC5)C3)CCC2` (stereo not given) is -50.6%.
On the same count and under the same terms, the figure for `CC(=O)CC(=O)Nc1ccccc1[N+](=O)[O-]` is -7.05%; for `O=C1c2ccccc2CN1c1ccccc1` it is -23%; for `O=C(c1ccccc1)C1(Br)CCCCC1` it is -2.1%.
Turning to `COc1ccc(S(=O)(=O)N/N=C/c2cc(I)cc([N+](=O)[O-])c2O)cc1OC`, the growth inhibition is 35%.
Turning to `O=c1[nH]c(/C=C(\O)c2ccncc2)nc2ccccc12`, the growth inhibition was -7.6%.
On to `COC(=O)c1c2c(C)ccc(C)c2nc2c(C)ccc(C)c12`, for which the growth inhibition was -5.6%.
For the compound `COC(=O)C1C(O)CCC2CN3CCc4c([nH]c5cccc(OC)c45)C3CC21` (stereo not given), the growth inhibition is -3.7%.
With `N=C(N)SCCC(=O)CCSC(=N)N`, the growth inhibition is 27.9%.
On to `CN1c2ccccc2S(=O)(=O)n2c(COc3ccc(Cl)cc3)nnc21`, for which the growth inhibition is -3.4%.
With `C=C(Br)CNC(=O)c1ccccc1`, the growth inhibition is 7.5%.
Turning to `CSc1ccc(NC(=O)Nc2ccc(Nc3ccccc3)cc2)cc1`, the growth inhibition is -0.95%.
As to `O=S(=O)(O)c1cc(N=Nc2cc(S(=O)(=O)O)c3ccccc3c2O)ccc1/C=C/c1ccc(N=Nc2cc(S(=O)(=O)O)c3ccccc3c2O)cc1S(=O)(=O)O`, the growth inhibition is 34%.
With `N#Cc1ccccc1OCCCCCCCCCCOc1ccccc1C#N`, the growth inhibition was -2.8%.
As for `N#CC(NCCCNC(C#N)c1ccccc1)c1ccccc1` (stereo not given), the growth inhibition was -1%.
On to `CCNCc1ccccc1`, for which the growth inhibition is -18.2%.
`CCCCCCCCCCCCCCCCOc1ccc(C2=NCC(C)S2)c(C)c1` (stereo not given): the growth inhibition is 3.6%.
Same read-out and setting: with `CN(C)/N=C1/CCCCC1C(O)(c1ccccc1)c1ccccc1` (stereo not given) the figure was -20.7%; with `O=c1/c(=C/c2ccco2)sc2nc3ccccc3n12`, 15.8%.

Another assay in a line: NCI Yeast Anticancer Drug Screen. Data for the mec2-1 strain (AID 157). The note with it: S. cerevisiae mec2-1 strain, at 50.0 µM, active compounds read high. An outline of the steps:
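Readout is yeast growth inhibition, normalised to vehicle-treated controls, in the mec2-1 strain exposed to compound.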
Regarding `Cn1nnnc1NN(c1nnnn1C)C1C=CCC=C1`, the growth inhibition is -6%.
On the same count and under the same terms, the figure for `CN(C(=O)/C=C/c1ccccc1)c1ccccc1` is 13.4%; for `O=C(O)C(Cc1ccc(O)cc1)NC(=O)C(CSC(c1ccccc1)(c1ccccc1)c1ccccc1)NC(c1ccccc1)(c1ccccc1)c1ccccc1` (stereo not given) it is 30.9%; for `O=P(Nc1cccc(Cl)c1)(Nc1cccc(Cl)c1)c1ccccc1` it is 74.1% (active).
Take `S=c1nc[nH]c2nc[nH]c12`: the growth inhibition was 0.25%.
`O=S(=O)(O)c1ccc2cc(O)ccc2c1`: the growth inhibition is 14.6%.
Take `CC(O)CCNC(c1ccccc1)C(O)c1ccccc1` (stereo not given): the growth inhibition is -6.95%.
Take `CCOCCC(O)CC` (stereo not given): the growth inhibition is -31.2%.
Consider `CCSc1cc(=O)n(C)c(=O)n1C`, for which the growth inhibition was 7.15%.
For `COC(=O)C1CSCN1` (stereo not given), the growth inhibition is -4.3%.
Still for that read-out and setting: with `CN1C(=O)/C(=C2\SC(=O)N(CN3CCCCC3)C2=O)c2cc(Br)ccc21` the figure was -1.2%; with `Cc1nn(C)c(C#N)c1[N+](=O)[O-]`, -30.3%.
Turning to `CN(C)CCN1CCCN(C)CC1`, the growth inhibition is -13.8%.
On the same count and under the same terms, the figure for `Nc1c(Cl)ncnc1Cl` is 8.3%; for `COC1=C(c2ccccc2)P(=O)(Cc2ccccc2)C2CCCC12` (stereo not given) it is 21.4%; for `CC(=O)c1ccc(Cl)c(Cl)c1` it is -0.5%.
For `CC(C)c1ccc(/C=N\N(C)C)cc1`, the growth inhibition is 2.05%.
Turning to `C[Si](C)(C)c1ccc(-c2ccccc2)cc1`, the growth inhibition is -8.65%.
On to `CCCNCCC(=O)Nc1ccccc1C(=O)OCC`, for which the growth inhibition was -18%.
Same read-out and setting: the figure for `N#Cc1c(Br)n(C2OC(CO)C(O)C2O)c2ncncc12` (stereo not given) is 7.5%; for `CC(C)(C)c1ccc2c(c1)CNCCNCCNCc1cc(C(C)(C)C)ccc1OCC1(CO2)COc2ccc(C(C)(C)C)cc2CNCCNCCNCc2cc(C(C)(C)C)ccc2OC1` it is 93% (active).
Same read-out and setting: with `COC(=O)c1c2c(cc3c1CC1(Cc4cc5c(c(C=O)c4C1)CCC5)C3)CCC2` (stereo not given) the figure was -23.4%; with `CC(=O)CC(=O)Nc1ccccc1[N+](=O)[O-]`, -24.4%.
For the compound `O=C1c2ccccc2CN1c1ccccc1`, the growth inhibition is -25.6%.
Turning to `O=C(c1ccccc1)C1(Br)CCCCC1`, the growth inhibition was 11.7%.
Same read-out and setting: with `COc1ccc(S(=O)(=O)N/N=C/c2cc(I)cc([N+](=O)[O-])c2O)cc1OC` the figure was 22.1%; with `O=c1[nH]c(/C=C(\O)c2ccncc2)nc2ccccc12`, -23.2%; with `COC(=O)c1c2c(C)ccc(C)c2nc2c(C)ccc(C)c12`, -41%.
As for `COC(=O)C1C(O)CCC2CN3CCc4c([nH]c5cccc(OC)c45)C3CC21` (stereo not given), the growth inhibition is -14.8%.
On to `N=C(N)SCCC(=O)CCSC(=N)N`, for which the growth inhibition was 18.6%.
As for `CN1c2ccccc2S(=O)(=O)n2c(COc3ccc(Cl)cc3)nnc21`, the growth inhibition was 4.15%.
With `C=C(Br)CNC(=O)c1ccccc1`, the growth inhibition was -3.45%.
In the case of `CSc1ccc(NC(=O)Nc2ccc(Nc3ccccc3)cc2)cc1`, the growth inhibition was 29.8%.
For the compound `O=S(=O)(O)c1cc(N=Nc2cc(S(=O)(=O)O)c3ccccc3c2O)ccc1/C=C/c1ccc(N=Nc2cc(S(=O)(=O)O)c3ccccc3c2O)cc1S(=O)(=O)O`, the growth inhibition is 36%.
For `N#Cc1ccccc1OCCCCCCCCCCOc1ccccc1C#N`, the growth inhibition is -4.15%.
As to `N#CC(NCCCNC(C#N)c1ccccc1)c1ccccc1` (stereo not given), the growth inhibition is 5.05%.
On to `CCNCc1ccccc1`, for which the growth inhibition was -0.25%.
Turning to `CCCCCCCCCCCCCCCCOc1ccc(C2=NCC(C)S2)c(C)c1` (stereo not given), the growth inhibition was 2.6%.
As to `CN(C)/N=C1/CCCCC1C(O)(c1ccccc1)c1ccccc1` (stereo not given), the growth inhibition is -19.8%.
With `O=c1/c(=C/c2ccco2)sc2nc3ccccc3n12`, the growth inhibition is 5.35%.
